An excerpt weighted towards active compounds, which were near 2% of everything screened.
Shn3 inh set2 = Schnurri-3 reporter inhibition in Clone20 osteoblasts | Clone20 osteoblast Shn3 3'UTR firefly luciferase, 24 h | inhibition, % at 12.5 µM | 360,000 tested, 0.52% active | AID 588674;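 active = mean inhibition of at least 75% with every replicate also reaching 75%; inconclusive = mean inhibition at least 75% but some replicate below; inactive = mean inhibition below 75%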;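 note: 0% = median of neutral control wells and 100% = pilot-screen positive control compound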
697 NFkB inh = lowers PMA/ionomycin-induced NF-kB signal in 697 B cells | 697 B-cell NF-kB luciferase reporter, 16 h | 330,000 tested, 0.33% active | inhibition, % at 4 µM; in the data active = inhibition above about 35%
Jurkat NFkB inh = inhibitors of the PMA/ionomycin-induced NF-kB reporter in Jurkat cells | PMA/ionomycin-induced NF-kB luciferase reporter, luminescence | inhibition, % at 4 µM | 330,000 tested, 0.53% active; in the data active = inhibition above about 50%
Calb FLC = C. albicans growth modulation with fluconazole. 300,000 tested, 0.57% active. growth inhibition, % (no concentration beside the values). AID 1979. C. albicans CaCi-2 (fluconazole-resistant clinical isolate) + fluconazole, Alamar Blue growth, 48 h;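 active = growth inhibition above about 58% in most replicates, limit read from the data, passing the limit was not always enough; inconclusive = exactly half the replicates above a set limit; inactive = most replicates below a set limit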;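 note: all wells also contain fluconazole at 8 µg/ml as a sub-toxic cotreatment; 0% = median of DMSO wells and 100% = median of geldanamycin control wells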
Beta apoptosis = beta cell apoptosis inhibition. INS-1E cytokine-induced death, ATP luminescence, 48 h; percent of positive-control rescue, neutral wells zero. protection from apoptosis, % (no concentration beside the values). 300,000 tested, 0.8% active;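 active = Every replicate reaches about 75%, or at least half do and their mean reaches it too, limit read from the data; inconclusive = At least half of replicates reach the limit but their mean does not; inactive = Under half of replicates reach the limit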;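 note: 0% = cytokine-treated negative control wells and 100% = positive control rescue; higher means more ATP so stronger rescue from cytokine killing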
* hit, by the source's call.

`O=C(NN=C(c1ccccc1)c1ccccn1)c1ccccc1` gave Shn3 inh set2 84*, 697 NFkB inh -30, Jurkat NFkB inh 45 and Beta apoptosis 103*.
`Cc1ccc(NC(=O)NNS(=O)(=O)c2ccc(Br)cc2)cc1` gave Shn3 inh set2 -3, 697 NFkB inh -3, Jurkat NFkB inh -7, Calb FLC -5 and Beta apoptosis 0.
COC1=C(Nc2ccccc2)C(=O)c2ccccc2C1=O was read as Shn3 inh set2 -17, 697 NFkB inh 0, Jurkat NFkB inh 6, Calb FLC 37 and Beta apoptosis 95*.
`CC1=C(C(=O)N(C)C)CC(CC(=O)NCCc2ccccn2)C(=O)N1Cc1ccc(C(C)(C)C)cc1` (configuration not stated) gave Shn3 inh set2 4.
`Cc1cc2c(c(=O)n1Cc1ccccn1)C(c1ccc3c(c1)OCO3)C(C#N)=C(N)O2` (configuration not stated) gave Shn3 inh set2 17, 697 NFkB inh -2, Jurkat NFkB inh -4, Calb FLC -8 and Beta apoptosis 0.
Screening CCOc1cc(/C=C2\C(=O)ON=C2C)ccc1OCc1ccccc1 returned Shn3 inh set2 91*, 697 NFkB inh 20, Jurkat NFkB inh -8, Calb FLC 5 and Beta apoptosis 4.
For CCCOc1ccc(/C=N/NC(=S)Nc2ccccc2[N+](=O)[O-])c(O)c1 the results were Calb FLC 34 and Beta apoptosis 108*.
O=C(NC(=S)Nn1cnc2c(cnn2-c2ccccc2)c1=O)c1ccc(Cl)cc1 was read as Shn3 inh set2 -20, 697 NFkB inh 9, Jurkat NFkB inh 2, Calb FLC 101* and Beta apoptosis 0.
Screening C=C[C@]1(C)C=C2C(=O)[C@@]3(O)OC(=O)[C@@]4(CCCC(C)(C)[C@H]34)[C@@]2(O)CC1 returned Shn3 inh set2 95*.
Screening Cn1cc(Cc2ccc(C(=O)NCc3ccccc3)cn2)c2ccccc21 returned Shn3 inh set2 6.
O=C(Nc1ccc(Cl)cc1)/C(=C/c1cccc(O)c1)c1nc2ccccc2s1 was read as Shn3 inh set2 93*, 697 NFkB inh -43, Jurkat NFkB inh 41, Calb FLC -14 and Beta apoptosis 105*.
For COc1ccc(NC(=O)C[C@H]2C(=O)N(Cc3ccccc3)C[C@@H]2C)cc1 the results were Shn3 inh set2 -26.
O=C1CC(=O)OC(c2ccc([N+](=O)[O-])cc2)O1 was read as Shn3 inh set2 98*.
`CC(C)C[C@H](NC(=O)[C@H](Cc1ccccc1)n1c(=O)[nH]c2ccccc2c1=O)C(=O)N1CCC[C@@H]1C(=O)O` gave Shn3 inh set2 14, 697 NFkB inh -20, Jurkat NFkB inh -10 and Calb FLC -4.
For CCn1c(NC(=O)c2cccs2)nc2ccccc21 the results were Shn3 inh set2 -21, 697 NFkB inh -19, Jurkat NFkB inh -23, Calb FLC 78* and Beta apoptosis 6.
Screening O=C(O)COc1ccccc1/C=N/NC(=O)CN1CCN(S(=O)(=O)c2ccc(Br)cc2)CC1 returned Shn3 inh set2 8, 697 NFkB inh 7, Jurkat NFkB inh 3, Calb FLC 7 and Beta apoptosis -6.
Screening COCCNc1nc2c(c(=O)n(C)c(=O)n2C)n1Cc1cccc(C(F)(F)F)c1 returned Shn3 inh set2 90*, 697 NFkB inh -10, Jurkat NFkB inh 12, Calb FLC -2 and Beta apoptosis 87*.
Screening O=C(NCc1cccnc1)/C(=C/c1ccc(-c2ccc(Cl)cc2)o1)S(=O)(=O)c1ccccc1 returned Shn3 inh set2 92*, 697 NFkB inh 26, Jurkat NFkB inh 31, Calb FLC 19 and Beta apoptosis 104*.
`CC(C)CC(NC(=O)c1ccc(Cl)cc1)C(=O)OCC(=O)c1ccc2c(c1)NC(=O)CO2` (configuration not stated) gave Shn3 inh set2 87*, 697 NFkB inh 6, Jurkat NFkB inh -4, Calb FLC 0 and Beta apoptosis 68.
For Cc1ccc(N2NC(=O)/C(=C/c3ccc(-c4ccc(Cl)c(C(=O)O)c4)o3)C2=O)cc1C the results were Shn3 inh set2 -13, 697 NFkB inh 8, Jurkat NFkB inh -8 and Calb FLC 2.
Screening Cc1cc(C)n(-c2ccc3cccc(NS(C)(=O)=O)c3n2)n1 returned Shn3 inh set2 90*, 697 NFkB inh -23, Jurkat NFkB inh 34 and Calb FLC 1.
For CC(=O)N1CCCc2cc(S(=O)(=O)Nc3ccccc3C)ccc21 the results were Shn3 inh set2 -6, 697 NFkB inh 2, Jurkat NFkB inh -2, Calb FLC -27 and Beta apoptosis -2.
